Screening data as filed in PubChem.
DT40 TDP1 CPT – growth inhibition of DT40 Tdp1-/-;hTDP1 cells with camptothecin (screen for TDP1 inhibitors); chicken DT40 Tdp1-/-;hTDP1 cells + 20 nM CPT, ATP luminescence, 48 h; Potency, µM (series often up to 46.2 µM), for inactives: top-dose activity change, negative = growth inhibition, actives largely listed as inhibitors; 420,000 tested, 12% active; AID 686979; also: potency is read from the fitted curve at half-maximal effect; % is scaled to controls: 0 for no effect and ±100 for the full control effect; nearly all actives have a fitted effect of over 55% in size
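Chicken DT40 Tdp1-/- cells stably complemented with human TDP1 were seeded at 400 cells/well in medium containing 20 nM camptothecin, exposed to pin-transferred compounds, and grown at 37 °C for at least 48 hr. Viability was read as ATP luminescence.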
TGFb inhibitor – TGF-b pathway inhibition. AID 588855. HepG2 CAGA-GFP TGF-b/SMAD3 reporter, GFP fluorescence, 18 h; TGF-beta stimulated, 500 pg/mL final. Potency, µM (titrated, usually from 46.1 µM), inactives show top-dose activity, negative = inhibition, usual class: inhibitors. 410,000 tested, 1.2% active; also: potency is read from the fitted curve at half-maximal effect; % is scaled to controls: 0 for no effect and ±100 for the full control effect; nearly all actives have a fitted effect of over 65% in size
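HEPG2 CAGA-GFP cells (1000/well, DMEM with 1% FBS) were pre-incubated 2 h at 37 degrees C, given compound by pin tool, then stimulated with TGF-beta at 500 pg/mL final for 18 h before per-cell GFP fluorescence imaging.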
TDP1 cell noCPT – qHTS for Inhibitors of human tyrosyl-DNA phosphodiesterase 1 (TDP1): qHTS in cells in absence of CPT. AID 686978, 2013. Potency, µM (series often up to 46.2 µM), for the others: at the top dose activity change, negative = growth inhibition, usual class: inhibitors. DT40 Tdp1-/- hTDP1 cells, no CPT, ATP luminescence, 48 h. 420,000 tested, 15% active; also: potency is read from the fitted curve at half-maximal effect; % is scaled to controls: 0 for no effect and ±100 for the full control effect; nearly all actives have a fitted effect of over 55% in size
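Growth kinetics read by CellTiter-Glo luminescence after ≥48 hr at 37 °C. Cells: DT40 Tdp1-/- stably carrying human TDP1, 400 per well, compound exposure in the absence of CPT (DMSO vehicle).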
IL1B secr inh – inflammasome signaling inhibition, IL-1 beta readout | THP-1 LPS/ATP IL-1B secretion, AlphaLISA, 16 h; stronger effect = lower value | activity change, % at 57.5 µM | 360,000 tested, 4.7% active | AID 743279; in the data active = activity change below about -50%; inconclusive = mostly about -30% to -49%; also: % is scaled to controls: 0 for no effect and ±100 for the full control effect
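Secreted IL-1B measured by AlphaLISA bead assay after 16 h compound exposure of THP-1 cells; compounds (final up to 57.5 uM) added 1 h before LPS (250 ng/mL) and ATP (1.25 mM) stimulation; lower signal means less secretion.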
TDP1 inh – inhibitors of human tyrosyl-DNA phosphodiesterase TDP1; recombinant TDP1, AlphaScreen DNA substrate cleavage; Potency, µM (doses to about 130 µM), without a hit: top-dose activity change, negative = inhibition, usual class: inhibitors; 350,000 tested, 0.28% active; also: potency is read from the fitted curve at half-maximal effect; % is scaled to controls: 0 for no effect and ±100 for the full control effect; nearly all actives have a fitted effect of over 40% in size
Target sequence (Q9NUW8 whole entry, looked up): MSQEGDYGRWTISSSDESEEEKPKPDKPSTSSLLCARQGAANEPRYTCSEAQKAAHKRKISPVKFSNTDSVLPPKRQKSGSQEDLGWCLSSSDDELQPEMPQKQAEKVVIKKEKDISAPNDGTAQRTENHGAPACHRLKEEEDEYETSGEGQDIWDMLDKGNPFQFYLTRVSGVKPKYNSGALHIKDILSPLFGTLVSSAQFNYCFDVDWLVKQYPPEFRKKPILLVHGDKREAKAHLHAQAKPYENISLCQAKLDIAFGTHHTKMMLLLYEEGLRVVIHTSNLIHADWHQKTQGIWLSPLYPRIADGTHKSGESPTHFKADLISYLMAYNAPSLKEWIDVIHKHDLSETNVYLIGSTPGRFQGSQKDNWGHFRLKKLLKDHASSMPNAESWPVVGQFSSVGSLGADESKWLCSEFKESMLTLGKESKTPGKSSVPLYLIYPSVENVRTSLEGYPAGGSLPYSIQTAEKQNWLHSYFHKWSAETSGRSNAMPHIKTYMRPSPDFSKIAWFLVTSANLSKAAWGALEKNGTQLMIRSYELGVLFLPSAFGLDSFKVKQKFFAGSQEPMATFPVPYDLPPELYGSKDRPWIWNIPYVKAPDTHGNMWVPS
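Enzyme-compound mixtures sat 15 min at room temperature, followed by a 5 min reaction with 15 nM final substrate and 10 min with AlphaScreen beads. Recombinant human Tdp1 was used at 1 nM final.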
HepG2 viability – counter-screen for TGF-b inhibitors: cytotoxicity in HepG2 cells; HepG2 CAGA-GFP viability, ATP luminescence, 18 h; Potency, µM (top dose mostly 46.1 µM), for the others: at the highest dose activity change, negative = cytotoxicity, usual class: cytotoxic; 410,000 tested, 0.76% active; also: potency is read from the fitted curve at half-maximal effect
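CellTiter-Glo luminescence gave cytotoxicity after 18 hours at 37 degrees C. The cells were HepG2 CAGA-GFP in 1% FBS DMEM, stimulated with 500 pg/mL TGF-beta after compound addition. %Activity was normalised to no-cell wells (complete cell-killing) and DMSO (no toxicity), and curves were fitted and classified.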
The depositor's hits bear a star; ? = inconclusive; . = not tested or not shown; [ ] = another dose, or the depositor's remark. Hits are enriched below; roughly 18% of the tested compounds scored in any of these assays. Unless noted, calls follow the shape of the dose curve; as a rule, active = well fitted curve in the direction sought with a large enough effect; inconclusive = small, poorly fitted or top-dose-only effect, or another doubt; inactive = no such curve, though single readings can be large; an effect the other way counts as inactive or inconclusive.

SMILES	DT40 TDP1 CPT	TGFb inhibitor	TDP1 cell noCPT	IL1B secr inh	TDP1 inh	HepG2 viability
Cc1cccc(NC(=O)CNC(=O)COC(=O)c2ccco2)c1C	-3%	6%	5%	-1	0%	2%
COc1ccc(C(=O)C[n+]2ccc(N(C)C)cc2)cc1	?	-1%	16µM*	22	8%	17%
CN1N=C2c3ccccc3CCC2C1c1ccc(Cl)cc1 (centres undefined)	33%	1%	?	42	0%	-8%
CCN(CC(=O)Nc1cc(Cl)ccc1C)C(=O)C1CCN(c2ncnc3sc(C)c(C)c23)CC1	18µM*	?	6.5µM*	-12	.	-18%
CCCN1C(=O)c2cc(C(=O)Nc3ccc(OC)cc3OC)ccc2C1Nc1ccc(OC)cc1OC (centres undefined)	23µM*	-2%	?	-13	5%	-3%
C/C(=N\NC(=O)CSc1nc(C)cc(C)n1)c1ccc([N+](=O)[O-])cc1	-18%	-4%	?	41	6%	-7%
CCCNC(=O)CN1C(=O)c2c(c3ccccc3n2C)C1c1ccc(OC)cc1 (centres undefined)	?	-15%	13µM*	.	3%	-22%
Cc1ccc(NC(=O)COC(=O)Cc2c[nH]c3ccccc23)cc1	-19%	-7%	-15%	6	.	1%
O=C(NCc1ccccc1Cl)c1cnc(N2CCCCC2)c2ccccc12	18µM*	?	?	.	-3%	-8%
COc1ccc(CCN(C)C2CCCN(S(=O)(=O)c3ccc(C)cc3)C2)cc1OC (centres undefined)	?	?	?	-1	.	-34%
Nc1ccc(Cl)cc1C(=O)OCC(=O)NC1CCS(=O)(=O)C1 (centres undefined)	5%	-1%	?	0	-5%	-5%
O=C(C[n+]1ccc2ccccc2c1)c1ccc(NC(=O)c2ccccc2)cc1	5.8µM*	-5%	7.3µM*	?	5%	6%
Cc1ccc(NC(=O)Nc2ccccc2C(N)=O)cc1	?	-6%	?	0	-3%	15%
Cc1cccc(C(=O)N2CCN(S(=O)(=O)N3CCCCCC3)CC2)c1	-3%	2%	-16%	0	1%[0.0935 µM]	2%
Cc1ccc(C(=O)Nc2ccc(Cl)cn2)cc1	7.3µM*	-1%	8.2µM*	24	-7%	-24%
Cc1ccc(-c2c[n+](Cc3ccc(Cl)cc3)c3n2CCC3)cc1	4.1µM*	-1%	3.7µM*	-85*	1%	-2%
Cc1ccn2cc(-c3cccc(S(=O)(=O)N4CCCCC4)c3)nc2c1	-25%	-27%	-21%	-29	0%	-21%
O=C(Cn1sc2ccccc2c1=O)Nc1ccc(Cl)cc1	5.2µM*	11µM*	2.6µM*	-105*	.	-57%
O=C(Cc1c[nH]c2ccccc12)Nc1cccc(S(=O)(=O)N2CCCCC2)c1	.	.	.	.	8%	.
CCC(C)c1c(NS(=O)(=O)c2ccc(C)cc2)o[nH]c1=O (centres undefined)	15%	10%	-16%	-11	.	0%
Cc1ccc(S(=O)(=O)NCC2CCC(C(=O)N(C)Cc3ccccc3)CC2)cc1 (centres undefined)	?	-4%	?	.	1%	-50%
CCN(c1ccccc1C(=O)O)S(=O)(=O)c1cccc2nsnc12	3%	0%	-2%	13	.	-1%
Cc1ccc2[nH]c(=O)c(CN(Cc3cccs3)Cc3nnnn3Cc3ccco3)cc2c1	?	?	18µM*	.	4%	-27%
CC1(C)Cc2c(sc3c2c(=N)n(Cc2ccco2)c(=O)n3Cc2ccc(Cl)cc2)CO1	-110%	-1%	?	?	0%	7%
Cc1cc(Cl)c(S(=O)(=O)N2CCCC2)cc1OCC(N)=O	3%	-6%	-3%	-8	-3%	-16%
SMILES	DT40 TDP1 CPT	TGFb inhibitor	TDP1 cell noCPT	IL1B secr inh	TDP1 inh	HepG2 viability
CCCCC(=O)N(C)C	.	.	.	.	7%	.
Cc1ccc(S(=O)(=O)NC(=O)C2(C)CCN2C(=O)Cc2cccs2)nc1 (centres undefined)	8%	1%	-3%	4	.	-41%
Cc1cc(OCC(=O)NCC2(N3CCOCC3)CCCCC2)ccc1Cl	?	0%	?	.	-7%	-23%
O=C(CN1c2ccccc2S(=O)(=O)c2ccccc21)Nc1ccccc1Cl	?	-13%	?	.	5%	0%
CN(C(=O)COC(=O)c1ccc2c(=O)n3c(nc2c1)CCC3)C1CCS(=O)(=O)C1 (centres undefined)	8%	?	-2%	-70*	3%	-51%
O=C(CCn1c(=O)c2cccn2c2cccnc21)N1CCN(c2ccc(F)cc2)CC1	15µM*	-52%	16µM*	.	3%	-3%
COc1cc(/C=C/C(=O)NC(=O)c2ccccc2O)ccc1O	3%	-2%	-7%	-5	4%	-1%
Cc1ccc2c(c1)cc(CN(Cc1ccc3c(c1)OCO3)S(=O)(=O)c1ccccc1)c1nnnn12	?	2%	21µM*	14	-4%	1%
CC(=O)Nc1ccc(S(=O)(=O)NCCCCNS(=O)(=O)c2ccc(NC(C)=O)cc2)cc1	-3%	-5%	-2%	-1	.	-7%
COC(=O)c1nn(-c2ccc(OC)cc2)c(=O)cc1O	17%	4%	-1%	15	3%	8%
C[Se]CC[C@H](N)C(=O)O	8%	.	-27%	.	.	.
Cc1nc(COc2ccc(C(=O)NCc3ccccc3CN3CCCCC3)cc2)cs1	?	-15%	23µM*	0	4%	-24%
COc1ccc(/C=C(\C#N)C(=O)OCC(=O)Nc2ccc(-c3nc4ccc(C)cc4s3)cc2)cc1	?	-1%	-4%	-25	-4%	-2%
C/C(=N\N=C(N)N)c1cccc([N+](=O)[O-])c1	?	-11%	13µM*	-6	8%	6%
COc1ccccc1-n1cnc2sc(C)c(C)c2c1=O	-16%	-8%	2%	-4	.	-14%
